Hit rate of the full screen: of about 53,000 sequences, about 3,700 (7%) were called active. Many of the other results were omitted from the sample, so actives are more common in it than they were. Values without a mark were called inactive.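 The calls were made as follows: active = gene knockdowns whose robust z-score for IL-1 alpha signal is at least 2 or at most -2, so actives lie on both sides; inactive = the rest.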

The test in a line: Components of the Cytosolic LPS Sensing Pathway: Gene Identification via Genome-wide siRNA Screen.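 Also: robust z of the log signal after scaling to non-targeting control siRNA wells of the plate.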 The following applies: RAW264.7 macrophages, IL-1a HTRF, actives lie on both sides, screened at 100 nM (by protocol), cells primed 5 h with Pam3CSK4 first. A digest of the protocol: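 RAW264.7; siRNA 100 nM final, RNAiMAX, 48h 37 degrees C; Pam3CSK4 5 h; LipidA + TransIT-TKO 24 h; IL-1a HTRF; CellTiter-Glo viability; robust z vs negative-control median.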
As for GGAGGACUCUGCUUCCAUATT against Pwwp3b, the z-score is -0.848.

With GGAUCACAGAAUAGAACAATT against Hpgds, the z-score is 0.237.

With GGCUGAAAAAAGUGGAGAATT against Sh3bgr, the z-score was 2.12 (active).

Regarding UAGUCAUCUUCACUCUCCUTT against Olfr1249, the z-score was -0.907.

Take GGCGAAAGUAAGACAAAGUTT against Ric8a: the z-score is 0.708.

GCGACAGAGGAAGCUUGUUTT against Mak16: the z-score is 0.634.

On to GGCGGUGAUGGAAUGAACATT against Plod2, for which the z-score was 0.706.

With GGACUAUAGAUCCUAAGUCTT against Kcnab2, the z-score is -0.246.

Turning to GGUAGGGACCUAUCCUUGGTT against Cramp1l, the z-score is -0.518.

Turning to GCGGGAACUUAAAGUUUACTT against Yars, the z-score is 3.18 (active).

For the sequence GGAUGAUGUGAUGAAGAUCTT against Fgfr4, the z-score was -0.0955.

Consider GGGACAUGGUCAUCACUAGTT against Clvs2, for which the z-score is -1.71.

As for GGUUCUCUGCCAGUUCUGUTT against Mid1, the z-score was 3.32 (active).

Regarding GGGUUUGCACUAGUUUAUUTT against Rap1a, the z-score was 0.632.

For the sequence GGAAAAAUUGAAGUUGAUCTT against Iqcj, the z-score is -1.35.

For the sequence GGGUUUUCUUGUGUGAAAATT against Pomp, the z-score was -2.93 (active).

Turning to CGAUAAAAGAGAGAUGAUUTT against Rap1gds1, the z-score is 0.699.

GUCAAGAAUAUUAUGACCCTT against Vamp8: the z-score was 0.516.

For the sequence CCUUCAUGCAACAGCUACUTT against Nckap5l, the z-score is -2.57 (active).

Consider GGACGAUCAUGACAAGAUGTT against Psmb2, for which the z-score was -2.35 (active).

For the sequence GCCCGGUAAAGGUAUCCAUTT against Trp53bp1, the z-score was 0.384.

GGGCAGCUCAUGUCCUAUATT against Scfd2: the z-score was -0.421.

As for GGUCAAUGAACAGCACCGGTT against Igfbp2, the z-score is 0.723.

In the case of CGCUCUUUCAGCACAAGAATT against Zfp422, the z-score was -1.57.

For the sequence GGGCGUGAAUUCAGAGAUUTT against Pcdhgb5, the z-score was -0.00376.

For GCUAUUUUUAUAAGGGCCATT against Sh2b2, the z-score is 2.94 (active).

Take CCAGUGAUCAGUUUUAACGTT against Adamts20: the z-score is 0.184.

Consider GGCAGAAGAAGAGUUCAACTT against Atp6v1e1, for which the z-score is -1.1.

Turning to GCCUUCUUAACUUCAUCACTT against Taar5, the z-score was 1.16.

On to CCCUCACAAUGAUCGAUUUTT against Tkt, for which the z-score was -0.885.

GGCCUUAGUUUAUACAUGUTT against Dusp18: the z-score is 0.628.

In the case of GCUAUAUGUACCCUAGCCATT against H2aj, the z-score is 2.26 (active).

Consider CGAUUAUCGGCCCAGCAAATT against Bmp1, for which the z-score was 1.01.

On to CCUCACUGUGGUAACAUUATT against Olfr452, for which the z-score is 1.84.

Turning to GCUCUCCUUGAUCGAGAGATT against Spryd7, the z-score was -2.65 (active).

As to GCAACACCAGAGUAUGUUATT against Cldn34b3, the z-score was 0.794.

Regarding GGAUUCAUGAAAUAAGUCATT against Zfp426, the z-score is -0.603.

Regarding GGAGGGAAGCGAGAGUUUUTT against Emilin2, the z-score was 2.25 (active).

Consider CACGGUACAGUACGAUUGATT against Rcan2, for which the z-score is 0.143.

As to GGAGGAGAUGAUAAAGAUUTT against Glyr1, the z-score was -0.987.

For CCCUCUUUAUCGUCUGUGATT against Gpha2, the z-score is -2.89 (active).

In the case of GCCUGAGGAUCUAUAGAUATT against Prss29, the z-score is -1.36.

As to CCCAUGGGCAGAUGAAAGCTT against Olfr1441, the z-score was -0.482.

For CGAGCUAUCCACUUAAUCATT against Irak3, the z-score was -0.859.

GCUUAGUCGGGAGAACUUUTT against Skp2: the z-score is 0.81.

Turning to GGUGCUUAUAUUGCUUCCCTT against Psmb5, the z-score is -0.147.

As for CCUGCUCAAACUUUUGUGGTT against Ephx4, the z-score is 0.928.

For the sequence CCUUUGAAUCCCAGGUUCATT against Lmo1, the z-score is 3.05 (active).

On to GCAUGAAUUCAAAUUGCCATT against Adgrl4, for which the z-score is -0.981.

With GCAGCUCCUUUAUACCCACTT against Mxra7, the z-score is -1.25.

For UGAAAAGAGCAAUGAAGAATT against Olfr177, the z-score was -0.36.

In the case of CGGGAUAGACUAUAAGACUTT against Rab40c, the z-score was 0.612.

GGAUGCCAGAAGAAUAUUCTT against Pnlip: the z-score is 2.43 (active).

For the sequence CGGCAUCCAGUCUCAGAUGTT against Coch, the z-score was 1.88.

Regarding GGGCAUAUUCACGAUCAAUTT against Fut2, the z-score was 1.43.

Regarding GCUGAAUAGCCUCUAUCUATT against Rasgrp4, the z-score is 0.261.

Consider GCUAAAAAUAAACAGUCGGTT against Pus10, for which the z-score was -0.642.

With GACGAUCAAGAUAUGAUGGTT against Olfr196, the z-score is 0.259.

With GGGACAGCUUUUGUGACUCTT against Raver1, the z-score is -2.16 (active).

As to GGAGAAAAAGGGAAAGAAUTT against Dlx4, the z-score is 0.0644.

Consider CGUGGAGUAAGGAGAAUAUTT against Ints7, for which the z-score is 0.364.

Turning to GGAACAGCAGUUUUUGUUUTT against Rnf44, the z-score was 0.097.

Turning to GGACAAGGCAACACAUACCTT against Csnk1a1, the z-score was 2.58 (active).

GGCCCAUCCCACAAUGAUATT against Atg9b: the z-score was -0.998.

For GGUGGAGGCAGGAAAAUCUTT against Mrpl57, the z-score was -0.808.

With GCGUGAUCAUUGAUGUGGATT against Slc5a7, the z-score is 0.364.

On to GGUCCGGUCUCAGACUUCATT against Ift27, for which the z-score is 1.16.

Turning to GGGUCACACUUCAUGGCUUTT against Pofut1, the z-score is -2.07 (active).

Take GCCUAUCACGAGCUAUGAUTT against Shkbp1: the z-score was -1.5.

(Values after PubChem BioAssay AID1508600 (Functional Genomics Laboratory (NCATS/FGL), 2020).)
